Records with an inconclusive call do not appear. The source made the active and inactive calls. Unless noted, calls follow the shape of the dose curve; as a rule, active = well fitted curve in the direction sought with a large enough effect; inconclusive = small, poorly fitted or top-dose-only effect, or another doubt; inactive = no such curve, though single readings can be large; an effect the other way counts as inactive or inconclusive.
test system: not listed separately; test: Validation screen for small molecules that induce genotoxicity in human embryonic kidney (HEK293T) cells expressing luciferase-tagged ELG1 (AID 493106); details: luminescence; series mostly up to 46.1 µM; also: 0% is about no effect
Outline: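 ELG1-luciferase reporter readout (ONE-Glo, 30 min, room temperature) after 16 hr compound treatment at 37 °C of HEK293T cells at 2,000 per well. Rising luminescence flags genotoxic stress.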

| Compound | outcome |
| --- | --- |
| COc1ccc2cc([S+]([O-])Cc3ncc(C)c(OC)c3C)nc2c1 | inactive |
| O=c1[nH]c(=O)n([C@H]2C[C@@H](O)[C@@H](CO)O2)cc1C=CBr | inactive |
| CN[C@H](CC(C)C)C(=O)N[C@H]1C(=O)N[C@@H](CC(N)=O)C(=O)N[C@@H]2C(=O)N[C@H]3C(=O)N[C@H](C(=O)N[C@H](C(=O)O)c4cc(O)cc(O)c4-c4cc3ccc4O)[C@H](O)c3ccc(c(Cl)c3)Oc3cc2cc(c3O[C@@H]2O[C@H](CO)[C@@H](O)[C@H](O)[C@@H]2O[C@H]2C[C@](C)(N)[C@H](O)[C@H](C)O2)Oc2ccc(cc2Cl)[C@H]1O | inactive |

target: ATPase family AAA domain-containing protein 5 (Homo sapiens) (UniProt Q96QE3); test: Validation screen for small molecules that inhibit ELG1-dependent DNA repair in human embryonic kidney (HEK293T) cells expressing luciferase-tagged ELG1 (AID 493107); details: HEK293T ELG1-luciferase level, luminescence, 5-fluorouridine co-treatment, 16 h; series mostly up to 46.1 µM;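 also: % is scaled to controls: 0 for no effect and ±100 for the full control effect; inhibitors lower the ELG1-luciferase luminescence signal; nearly all actives have a fitted effect of over 70% in size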
Outline: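 Luciferase read-out, ONE-Glo, 30 min at room temperature, follows 16 h co-exposure at 37 C of compound and the DNA-damaging agent 5-fluorouridine. Cells: HEK293T with ELG1-luciferase fusion, 2,000 per well, DMSO as vehicle.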

Chain of ATPase family AAA domain-containing protein 5 (Homo sapiens) (Q96QE3 whole entry, looked up, the tested form may be a part): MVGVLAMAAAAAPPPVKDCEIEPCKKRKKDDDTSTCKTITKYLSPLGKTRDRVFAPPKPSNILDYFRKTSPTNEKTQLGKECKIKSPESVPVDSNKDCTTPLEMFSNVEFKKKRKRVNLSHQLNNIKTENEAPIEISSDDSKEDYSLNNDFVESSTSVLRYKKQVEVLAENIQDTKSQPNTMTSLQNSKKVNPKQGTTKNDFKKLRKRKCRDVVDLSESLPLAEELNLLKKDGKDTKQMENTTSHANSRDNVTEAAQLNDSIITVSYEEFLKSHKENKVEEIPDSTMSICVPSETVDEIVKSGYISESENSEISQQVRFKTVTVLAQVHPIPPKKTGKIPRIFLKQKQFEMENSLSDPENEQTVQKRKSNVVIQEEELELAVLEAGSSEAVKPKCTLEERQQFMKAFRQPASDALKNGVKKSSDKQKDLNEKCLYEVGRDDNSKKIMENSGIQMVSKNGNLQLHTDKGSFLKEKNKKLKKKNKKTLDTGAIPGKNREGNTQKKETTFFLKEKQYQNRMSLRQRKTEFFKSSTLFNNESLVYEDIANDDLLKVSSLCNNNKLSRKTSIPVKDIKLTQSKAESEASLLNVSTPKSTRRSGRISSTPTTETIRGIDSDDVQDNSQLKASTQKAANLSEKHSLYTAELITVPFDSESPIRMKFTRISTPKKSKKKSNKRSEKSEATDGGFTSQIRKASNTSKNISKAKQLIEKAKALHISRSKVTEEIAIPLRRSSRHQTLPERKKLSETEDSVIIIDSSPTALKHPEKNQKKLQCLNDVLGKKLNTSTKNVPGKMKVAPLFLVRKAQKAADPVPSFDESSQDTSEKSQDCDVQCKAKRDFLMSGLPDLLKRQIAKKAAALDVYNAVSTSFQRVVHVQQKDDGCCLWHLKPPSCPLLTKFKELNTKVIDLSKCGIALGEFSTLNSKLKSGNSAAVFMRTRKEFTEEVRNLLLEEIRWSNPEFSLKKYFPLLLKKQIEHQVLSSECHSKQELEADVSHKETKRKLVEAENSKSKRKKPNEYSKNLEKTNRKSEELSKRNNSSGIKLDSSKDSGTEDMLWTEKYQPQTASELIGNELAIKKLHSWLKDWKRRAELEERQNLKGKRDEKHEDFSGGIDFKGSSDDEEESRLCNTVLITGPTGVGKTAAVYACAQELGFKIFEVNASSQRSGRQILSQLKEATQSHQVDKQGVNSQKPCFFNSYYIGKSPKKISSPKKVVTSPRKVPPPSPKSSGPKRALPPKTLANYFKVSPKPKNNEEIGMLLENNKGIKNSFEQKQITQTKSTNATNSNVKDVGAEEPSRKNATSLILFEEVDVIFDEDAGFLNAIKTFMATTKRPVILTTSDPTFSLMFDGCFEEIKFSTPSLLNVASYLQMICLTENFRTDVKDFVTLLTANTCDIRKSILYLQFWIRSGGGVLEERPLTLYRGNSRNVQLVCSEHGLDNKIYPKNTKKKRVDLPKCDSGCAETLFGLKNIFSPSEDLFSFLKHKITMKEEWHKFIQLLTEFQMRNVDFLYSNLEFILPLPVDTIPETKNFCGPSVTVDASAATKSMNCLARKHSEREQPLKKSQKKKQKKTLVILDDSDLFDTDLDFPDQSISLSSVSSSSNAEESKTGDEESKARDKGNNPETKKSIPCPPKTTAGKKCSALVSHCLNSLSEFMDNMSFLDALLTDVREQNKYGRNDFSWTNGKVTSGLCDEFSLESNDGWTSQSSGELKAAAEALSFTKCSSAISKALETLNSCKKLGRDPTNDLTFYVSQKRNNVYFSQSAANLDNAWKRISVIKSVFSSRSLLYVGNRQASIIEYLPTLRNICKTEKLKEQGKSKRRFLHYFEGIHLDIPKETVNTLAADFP

| Compound | outcome |
| --- | --- |
| COc1ccc2cc([S+]([O-])Cc3ncc(C)c(OC)c3C)nc2c1 | inactive |
| O=c1[nH]c(=O)n([C@H]2C[C@@H](O)[C@@H](CO)O2)cc1C=CBr | inactive |
| CN[C@H](CC(C)C)C(=O)N[C@H]1C(=O)N[C@@H](CC(N)=O)C(=O)N[C@@H]2C(=O)N[C@H]3C(=O)N[C@H](C(=O)N[C@H](C(=O)O)c4cc(O)cc(O)c4-c4cc3ccc4O)[C@H](O)c3ccc(c(Cl)c3)Oc3cc2cc(c3O[C@@H]2O[C@H](CO)[C@@H](O)[C@H](O)[C@@H]2O[C@H]2C[C@](C)(N)[C@H](O)[C@H](C)O2)Oc2ccc(cc2Cl)[C@H]1O | inactive |

test system: not listed separately; test: Nrf2 qHTS screen for inhibitors: Validation (AID 493153; active = well fitted inhibition curve with a large enough effect in the main read-out, with a control signal flat, not every such curve was filed as active); details: A549 ARE-Fluc reporter, 18-24 h; viability change: measured here: cytotoxicity max response; luciferase luminescence, at 46.1 µM (top of the series)
Outline: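 Concentration-response on A549 ARE_Fluc reporter cells exposed 18-24 h at 37 C, 5% CO2. Cytotoxicity read first by CellTiter-Fluor fluorescence (Ex 405/Em 525), then Nrf2 inhibition by BugLite luminescence after 15 min.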

| Compound | outcome | viability change |
| --- | --- | --- |
| COc1ccc2cc([S+]([O-])Cc3ncc(C)c(OC)c3C)nc2c1 | inactive | -3.22% |
| O=c1[nH]c(=O)n([C@H]2C[C@@H](O)[C@@H](CO)O2)cc1C=CBr | inactive | 1.21% |
| CN[C@H](CC(C)C)C(=O)N[C@H]1C(=O)N[C@@H](CC(N)=O)C(=O)N[C@@H]2C(=O)N[C@H]3C(=O)N[C@H](C(=O)N[C@H](C(=O)O)c4cc(O)cc(O)c4-c4cc3ccc4O)[C@H](O)c3ccc(c(Cl)c3)Oc3cc2cc(c3O[C@@H]2O[C@H](CO)[C@@H](O)[C@H](O)[C@@H]2O[C@H]2C[C@](C)(N)[C@H](O)[C@H](C)O2)Oc2ccc(cc2Cl)[C@H]1O | inactive | -4.03% |

test system: not listed separately; test: qHTS for Inhibitors of Cell Surface uPA Generation: Validation Assay (AID 493164); details: mouse cells, plasminogen activation; series mostly up to 38.3 µM;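 also: RAW 264.7 macrophage cells exposed to compound for 18 h; 0% is about no effect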
Description: NIH Chemical Genomics Center [NCGC]
NIH Molecular Libraries Probe Centers Network [MLPCN]
Assay Submitter (PI): Thomas Bugge
The overall objective of this project is to perform a quantitative high throughput screen (qHTS) to identify novel compounds that inhibit the generation of cell surface urokinase activity. The urokinase plasminogen activator (uPA) is one of the two primary endogenous systems that mediate plasminogen activation into plasmin. Members of this system, including uPA and its receptor (uPAR), are overexpressed in several malignant tumors. This system plays a major role in adhesion, migration, invasion and metastasis of cancer cells. Small molecule inhibitors of the uPA system will serve as probes to understand the molecular mechanisms of the uPA cascade and better understanding the microenvironmental circumstances that facilitate the activation of plasminogen by uPA, and finally may provide novel candidate agents for anticancer drug therapy.
[…] […] Upon inhibition of the uPA activation cascade, the subsequent cell surface uPA activity-dependent translocation of LF into the cytoplasm is inhibited. ATP-Lite is used to measure intracellular ATP concentrations, which remain increased if LF entry into the cytoplasm is inhibited. This validation assay was performed using a small set of validation compounds.
uPA assay protocol summary:
RAW 264.7 cells were maintained in DMEM medium (Invitrogen, Carlsbad, CA) at 37C under a humidified atmosphere containing 5% CO2 and 95% air. The medium contained 10% FBS, 1 mM sodium pyruvate and 50 U/ml penicillin/streptamycin (Invitrogen, Carlsbad, CA). All compounds were screened as 7-point titration from 2.45 nM to 38.3 uM final concentration. The assay was performed in 1536-well format plate as follows:
1.Dispensing RAW 264.7 cells into 1536-well, white walled tissue culture plates at a density of 4000 cells/well (4 uL).
2.Incubation at 37 C in a 5% CO2 incubator overnight. […]
7.Reading plates by ViewLux with an exposure length of 5 seconds.

| Compound | outcome |
| --- | --- |
| COc1ccc2cc([S+]([O-])Cc3ncc(C)c(OC)c3C)nc2c1 | inactive |
| O=c1[nH]c(=O)n([C@H]2C[C@@H](O)[C@@H](CO)O2)cc1C=CBr | inactive |
| CN[C@H](CC(C)C)C(=O)N[C@H]1C(=O)N[C@@H](CC(N)=O)C(=O)N[C@@H]2C(=O)N[C@H]3C(=O)N[C@H](C(=O)N[C@H](C(=O)O)c4cc(O)cc(O)c4-c4cc3ccc4O)[C@H](O)c3ccc(c(Cl)c3)Oc3cc2cc(c3O[C@@H]2O[C@H](CO)[C@@H](O)[C@H](O)[C@@H]2O[C@H]2C[C@](C)(N)[C@H](O)[C@H](C)O2)Oc2ccc(cc2Cl)[C@H]1O | inactive |
